{"source": "PubChem BioAssay AID504582", "about": "(Broad Institute, 2011)", "note": "In all, about 340,000 compounds went through this assay and about 2,300 (0.68%) were called active. The entries come from a sample that favours actives as a whole. Values without a mark were called inactive. Cut-off read from the data, not from the text of the source: active = growth rescue above about 28% (passing the limit was not always enough); inconclusive = no clear call, values can overlap the other calls.", "data": [{"assay": "rescue of yeast from PfHsp40 toxicity, primary screen, S. cerevisiae, ATP luminescence (AID 504582);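 note: yeast W303a lacking pdr1 and pdr3 grown in galactose medium; growth measured after three days at 30 °C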", "conditions": "S. cerevisiae expressing PfHsp40, growth rescue, at 12.5 µM, active compounds read high", "values": [{"smiles": "O=C(NCCCCO)C(F)(F)C(F)(F)C(F)(F)C(=O)NCCCCO", "growth rescue": "-1.94%"}, {"smiles": "COc1ccc(OCC(O)CNCCNc2nccc(C(F)(F)F)n2)cc1", "note": "(stereo not drawn)", "growth rescue": "62.4% (active)"}, {"smiles": "O=C(Cn1cnc2c(nnn2-c2ccccc2)c1=O)N1CCC(Cc2ccccc2)CC1", "growth rescue": "-0.205%"}, {"smiles": "O=C(COc1ccccc1F)Nc1nc(-c2ccccn2)cs1", "growth rescue": "398% (active)"}, {"smiles": "Cc1cccc(-c2oc3ccc(-c4ccc5c(c4)OCO5)cc3c2C#Cc2cncn2C)c1", "growth rescue": "0.141%"}, {"smiles": "COc1cc(C)ccc1OCC(=O)OCC(=O)c1ccc[nH]1", "growth rescue": "62.4% (active)"}, {"smiles": "COc1cccc(CNC(=O)C2CCCN(S(=O)(=O)N3CC(C)CC(C)C3)C2)c1", "note": "(stereo not drawn)", "growth rescue": "0.206%"}, {"smiles": "Oc1ccc(Br)cc1/C=N/Nc1ccccn1", "growth rescue": "246% (active)"}, {"smiles": "Cc1ccc(-c2nn(C(C)(C)C)c3ncnc(N)c23)cc1", "growth rescue": "263% (active)"}, {"smiles": "Cc1ccc2nc(C)c3c(c2c1)N(c1ccccc1)CC3", "growth rescue": "-0.127%"}, {"smiles": "COc1ccccc1/C=N\\Nc1cc(C)nc(-n2nc(C)cc2C)n1", "growth rescue": "143% (active)"}, {"smiles": "Cc1cc(C(=O)NCCc2ccc(Cl)cc2)n(-c2ccccc2)n1", "growth rescue": "0.0165%"}, {"smiles": "O=C(CCC(=O)N1CCCC1)Nc1ccc([N+](=O)[O-])cc1", "growth rescue": "-0.401%"}, {"smiles": "CN(C)C=NC(=O)c1cccn1-c1ncc(C(F)(F)F)cc1Cl", "growth rescue": "-0.737%"}, {"smiles": "CN(C)CC1Oc2ccccc2OC1(O)c1ccccc1", "note": "(stereo not drawn)", "growth rescue": "472% (active)"}, {"smiles": "CCCCNc1c(-c2ccc(OC)c(Sc3ccc(OC)cc3)c2)nc2ccc(Cl)cn12", "growth rescue": "19.1%"}, {"smiles": "CCOC(=O)N1CCN(CC(=O)n2c(C)c(C)c3ccccc32)CC1", "growth rescue": "1.25%"}, {"smiles": "CC(=O)c1c(C)[nH]c(C(=O)NCc2ccc(C)cc2)c1C", "growth rescue": "-0.188%"}, {"smiles": "CCC(=O)N1CCN(c2ccccc2NC(=O)COc2cccc(C)c2C)CC1", "growth rescue": "2.68%"}, {"smiles": "O=C(NCCCN1CCOCC1)c1cc(-c2cccc(O)c2)on1", "growth rescue": "44.1% (active)"}, {"smiles": "Brc1ccc(-c2n(-c3ccccn3)c3ccccc3[n+]2-c2ccccn2)cc1", "growth rescue": "0.665%"}, {"smiles": "CSCc1cc(N(C)C)nc(SCc2ccc(Cl)cc2Cl)n1", "growth rescue": "119% (active)"}, {"smiles": "COc1ccc(C2Nc3ccccc3C(=O)N2c2ccc(Cl)cc2)cc1Cn1cc([N+](=O)[O-])cn1", "note": "(stereo not drawn)", "growth rescue": "0.089%"}, {"smiles": "Cc1cccc(CCNS(=O)(=O)c2ccc(S(=O)(=O)NC3CCCC3)cc2)c1", "growth rescue": "0.473%"}, {"smiles": "O=C1C2(Cl)C3(Cl)C4(Cl)C(Cl)(Cl)C5(Cl)C3(Cl)C1(Cl)C5(Cl)C24Cl", "note": "(stereo not drawn)", "growth rescue": "78.8% (active)"}, {"smiles": "O=S(=O)(c1ccc(Br)cc1)n1ccc2ccccc21", "growth rescue": "17.1%"}, {"smiles": "Cc1ccc(S(=O)(=O)N2CCOCC2)cc1C(=O)Nc1ccccc1N1CCCC1", "growth rescue": "0.57%"}, {"smiles": "CN(C)CCCn1c(SCCN2C(=O)c3ccccc3C2=O)nc2ccccc2c1=O", "growth rescue": "-0.077%"}, {"smiles": "Cc1cc(Nc2cccc(C)c2C)n2ncnc2n1", "growth rescue": "-0.558%"}, {"smiles": "C=CCc1ccc(OCC(O)CN2CCN(Cc3ccccc3)CC2)c(OC)c1", "note": "(stereo not drawn)", "growth rescue": "-0.721%"}, {"smiles": "CCCCNc1nc2c(c(=O)n(C)c(=O)n2C)n1Cc1cccc(OC)c1", "growth rescue": "0.511%"}, {"smiles": "CCOc1cccc(NC(=O)Cn2nc(-c3ccc4c(c3)OCCO4)ccc2=O)c1", "growth rescue": "1.19%"}, {"smiles": "COc1ccc(NCc2nnc(SCc3ccccc3)n2-c2ccc(OC)cc2)cc1", "growth rescue": "-1.36%"}, {"smiles": "CCOC(=O)c1ccc(N2C(=O)CC(N3CC(C)OC(C)C3)C2=O)cc1", "note": "(stereo not drawn)", "growth rescue": "-0.556%"}, {"smiles": "O=C(NCCCn1ccnc1)c1cc(-c2ccccc2)on1", "growth rescue": "-0.876%"}, {"smiles": "CCC(=O)Nc1sc(C(=O)Nc2ccccc2)c(C)c1C(=O)OC", "growth rescue": "4.36%"}, {"smiles": "O=S(=O)(c1cccc2nonc12)N1CCN(c2cccc(Cl)c2)CC1", "growth rescue": "1.52%"}, {"smiles": "CC(C)N(C(=O)CSc1nnc(NC2CC2)s1)c1ccccc1", "growth rescue": "0.892%"}, {"smiles": "COc1ccc(C2COC(=O)C2=N)c(NC(=O)c2ccccc2)c1", "note": "(stereo not drawn)", "growth rescue": "-1.79%"}, {"smiles": "O=C(COC(=O)c1ccc(Br)o1)NC12CC3CC(CC(C3)C1)C2", "growth rescue": "4.21%"}, {"smiles": "Cc1ccc(S(=O)(=O)NCC(=O)N(CC(=O)NC(C)(C)C)Cc2cccs2)cc1", "growth rescue": "-1.96%"}, {"smiles": "C=CCNc1nc(Nc2ccc(Cl)cc2)nc(OC)n1", "growth rescue": "0.232%"}, {"smiles": "Oc1c(C(c2ccccn2)N2CCOCC2)ccc2cccnc12", "note": "(stereo not drawn)", "growth rescue": "457% (active)"}, {"smiles": "COc1cccc2c(=O)n(CC(=O)N3CCCCCC3)ccc12", "growth rescue": "-0.593%"}, {"smiles": "COc1ccc(C(=O)NC2CC2)cc1OC1CCN(Cc2cnn(C)c2)CC1", "growth rescue": "-0.458%"}, {"smiles": "O=C(OCC(=O)c1cccs1)c1ccc([N+](=O)[O-])o1", "growth rescue": "-1.26%"}, {"smiles": "COC(=O)c1nc(NC(=O)c2ccccc2)n[nH]1", "growth rescue": "-0.423%"}, {"smiles": "Oc1ccccc1C1=NN(c2ccccc2)C(c2ccccc2)C1", "note": "(stereo not drawn)", "growth rescue": "134% (active)"}, {"smiles": "NS(=O)(=O)c1ccc(CCNC(=O)c2ccc(Cl)c(S(=O)(=O)N3CCCCCC3)c2)cc1", "growth rescue": "0.571%"}, {"smiles": "O=C(N/N=C/c1ccc(Cl)c(Cl)c1)c1ccc2nc[nH]c2c1", "growth rescue": "0.517%"}, {"smiles": "S=c1[nH]nc(-c2ccco2)n1/N=C/c1ccc(Br)s1", "growth rescue": "152% (active)"}, {"smiles": "O=S(=O)(c1ccc(OCC(O)CN2CCN(c3ccccc3Cl)CC2)cc1)N1CCOCC1", "note": "(stereo not drawn)", "growth rescue": "2.31%"}, {"smiles": "O=C(c1noc2c1CCCC2)N1CCc2ccccc2C1", "growth rescue": "-0.161%"}, {"smiles": "COc1ccc2c(c1)OC(O)(C(F)(F)C(F)F)CC2=O", "note": "(stereo not drawn)", "growth rescue": "0.213%"}, {"smiles": "CC12CCC(=O)N1C(C(=O)NCCN1C(=O)S/C(=C\\c3ccccc3F)C1=O)CS2", "note": "(stereo not drawn)", "growth rescue": "-1.34%"}, {"smiles": "CN(CCOc1ccc(Br)cc1)CC(=O)Nc1cccc(S(=O)(=O)NC2=NCCC2)c1", "growth rescue": "-0.17%"}, {"smiles": "O=C(Nc1ccc(OC(F)(F)F)cc1)c1ccc2c(c1)no[n+]2[O-]", "growth rescue": "178% (active)"}, {"smiles": "CCCNC(=O)CSc1nc(Cc2ccccc2)nc2ccccc12", "growth rescue": "1.34%"}, {"smiles": "O=C(CSc1ccccn1)N1CCN(S(=O)(=O)c2ccc(Cl)cc2)CC1", "growth rescue": "-0.63%"}, {"smiles": "O=C(CCc1ccccc1)NNC(=O)COc1ccc(Cl)cc1", "growth rescue": "-0.417%"}, {"smiles": "COc1ccc(NCCc2ccccn2)cc1", "growth rescue": "-0.895%"}, {"smiles": "CCOC(=O)Nc1ccc2c(c1)N(C(=O)CCCl)c1ccccc1[S@]2=O", "growth rescue": "1.15%"}, {"smiles": "O=C(NNc1cc(Cl)ccc1Cl)c1cccnc1Cl", "growth rescue": "0.035%"}, {"smiles": "Cn1cccc1C(C#N)c1ccccc1C#N", "note": "(stereo not drawn)", "growth rescue": "-0.257%"}, {"smiles": "C=CCN1CC(C)/C(=N\\O)CC1C", "note": "(stereo not drawn)", "growth rescue": "-0.962%"}, {"smiles": "COC(=O)c1cc2occc2n1Cc1nc(-c2ccccc2C)oc1C", "growth rescue": "1.43%"}, {"smiles": "COc1ccccc1C(=O)NCC(=O)OCC(=O)Nc1nnc(-c2ccccc2)o1", "growth rescue": "-1.88%"}, {"smiles": "COc1cccc(NC(=O)C2CCCN2C(=O)OCc2ccccc2)c1", "note": "(stereo not drawn)", "growth rescue": "0.607%"}, {"smiles": "COc1ccc2[nH]c3c(c2c1)CCN[C@H]3C", "growth rescue": "-1.47%"}, {"smiles": "O=C(NCCc1ccccc1)Oc1ccc(Cl)cc1", "growth rescue": "-0.082%"}, {"smiles": "COc1ccc(C2N=C(N)N=C(N)N2c2ccccc2)cc1OC", "note": "(stereo not drawn)", "growth rescue": "0.038%"}, {"smiles": "Cc1ccccc1OCC(=O)Nc1ccc(N2CCN(C(=O)C(C)C)CC2)c(Cl)c1", "growth rescue": "48.8% (active)"}, {"smiles": "NC(=O)C1CCN(C(=O)c2cn(-c3ccccc3)nc2-c2cccnc2)CC1", "growth rescue": "-1.23%"}, {"smiles": "O=C(/C=C/c1ccccc1)Oc1coc(CSc2ncccn2)cc1=O", "growth rescue": "1.58%"}, {"smiles": "Cc1onc(-c2ccccc2)c1C(=O)N=C(N)c1ccc(Cl)cc1", "growth rescue": "-1%"}, {"smiles": "O=C(O)c1ccc(N/N=C/c2cn(-c3ccccc3)nc2-c2cccs2)cc1", "growth rescue": "0.668%"}, {"smiles": "CCCCCCCCCCCCn1ccc(=N)cc1", "growth rescue": "174% (active)"}, {"smiles": "CCCCCN1CC(O)=C(c2ccccc2)C1=N", "growth rescue": "1.8%"}, {"smiles": "CCOC(=O)c1cnc(-n2nc(C)cc2C)nc1NNc1cc(C)nc(-c2ccccc2)n1", "growth rescue": "0.854%"}, {"smiles": "O=C(CSC1CC(=O)N(CCc2ccccc2)C1=O)Nc1ccc(Cl)cc1", "note": "(stereo not drawn)", "growth rescue": "0.11%"}, {"smiles": "Cc1ccc(NC(=O)CN(C)C(=O)COC(=O)C(C)(C)Oc2ccc(Cl)cc2)cc1", "growth rescue": "-0.952%"}, {"smiles": "Cc1c(C(=O)NCCN2C(=O)S/C(=C\\c3cccs3)C2=O)cccc1[N+](=O)[O-]", "growth rescue": "0.66%"}, {"smiles": "COC(=O)Cc1ccc(NC(=S)NCc2ccco2)cc1", "growth rescue": "-0.043%"}, {"smiles": "O=[N+]([O-])c1ccc(N2CCN(S(=O)(=O)c3ccccc3)CC2)cc1N1CCc2ccccc2C1", "growth rescue": "-0.201%"}, {"smiles": "COc1ccc(S(=O)(=O)n2nc(C)c(S(=O)(=O)N3CCOCC3)c2C)cc1", "growth rescue": "0.381%"}, {"smiles": "COc1ccc(CNC(=O)C2CCN(C(=O)c3ccco3)CC2)cc1", "growth rescue": "0.344%"}, {"smiles": "Cn1c(C(=O)OC(C(=O)NC2CCCCC2)c2ccccn2)cc2sccc21", "note": "(stereo not drawn)", "growth rescue": "1.92%"}, {"smiles": "O=S(=O)(NCCCc1ccccc1)c1ccc(Br)cc1", "growth rescue": "7.99%"}, {"smiles": "Cc1ccc2c(c1)C(c1ccccc1)N(C(=O)c1ccc(S(=O)(=O)N3CCOCC3)cc1)CC(=O)N2", "note": "(stereo not drawn)", "growth rescue": "72.7% (active)"}, {"smiles": "Cc1cc(C(=O)NCCc2ccc(Cl)cc2)c(C)o1", "growth rescue": "52.1% (active)"}, {"smiles": "c1ccc(-c2nccc(-c3ccc(-n4cnc5ccccc54)cc3)n2)nc1", "growth rescue": "3.45%"}, {"smiles": "CCOC(=O)c1csc(CCNC(=O)c2oc3c(Cl)cc(C)cc3c2C)n1", "growth rescue": "-0.607%"}, {"smiles": "CSc1ccc(CNCCN2CCOCC2)cc1", "growth rescue": "-0.373%"}]}]}
